The entries come from a sample that favours hits as a whole.
Tgondii IFNg: T. gondii growth inhibition with IFN-gamma, primary screen, cell-based; Toxoplasma gondii growth in IFN-gamma-treated host cells; stronger effect = lower value; activity change, negative = inhibition, % (test concentration not listed); hit rate 3.8% among 69,000; AID 1259416, 2018; in the data active means activity change below about -70%, passing the limit was not always enough;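 further: host cells are HeLa cells infected with Toxoplasma gondii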
The depositor's hits bear a star; i = inactive; ! = a repeat was not active.

SMILES | Tgondii IFNg
CN(C)Cc1c(C(=O)NCCOc2ccc(C(=O)NO)cc2)oc2ccccc12 | -74*
CCCCc1nc(-c2nccn2CCN2CCNC2=O)c(Cl)[nH]1 | -3
Nc1nc2ccc(OC(F)(F)F)cc2s1 | -94*!
Cc1cc(=O)oc2c(CN(C)C)c(O)ccc12 | -2
O=C(OCCOCCO)c1ccccc1Nc1cccc(C(F)(F)F)c1 | 39
COc1ccc(-c2nc(Cn3c(=O)c4cccnc4n(-c4ccccc4OC)c3=O)c(C)o2)cc1 | 18
Cc1ccc(-c2nnn(CC(=O)Nc3ccc(N4CCCS4(=O)=O)cc3)n2)cc1 | 5
C[C@@H]1CN([C@@H](C)CO)C(=O)Cc2cc(NS(=O)(=O)c3ccc(Cl)cc3)ccc2O[C@H]1CN(C)C(=O)Nc1ccc(C(F)(F)F)cc1 | -25
CCOC(=O)c1cccc(NC(=O)CN2C(=O)CCc3cc(S(=O)(=O)N4CCCCC4)ccc32)c1 | -34
NC(=S)Nc1ccc(OC(F)(F)F)cc1 | 38
COc1ccc(S(=O)(=O)N(C)C[C@@H]2OCCCC[C@H](C)Oc3ccc(NC(=O)Cc4ccccc4)cc3C(=O)N([C@@H](C)CO)C[C@H]2C)cc1 | -125*
Cc1ccc(-c2csc3nnc(SCC(=O)Nc4cccc(Cl)c4Cl)n23)cc1 | -17
O=c1ccc2cc(S(=O)(=O)NCCCN3CCOCC3)ccc2[nH]1 | i
CCCc1nnc(NC(=O)C2CC(=O)N(CCc3c[nH]c4ccc(Cl)cc34)C2)s1 (centres undefined) | -91*
CCc1ccc(NC(=O)c2cncc(NS(=O)(=O)c3ccc(OC)c(OC)c3)c2)cc1 | 47
COc1ccc(NC(=O)NCC(c2cccnc2)c2c[nH]c3ccccc23)c(OC)c1 (centres undefined) | 419
CCCn1cnc(NC(=O)Cn2c(C(F)(F)F)nc3ccc(C)cc32)n1 | 0
CC(C)(C)C1CCC(CC2C(=O)C(=O)c3ccccc3C2=O)CC1 (centres undefined) | -86*
COc1cc(N2CCC(N(C)C)CC2)ccc1Nc1ncc(Cl)c(Nc2ccccc2P(C)(C)=O)n1 | -74*
Cn1ccnc1CN1CCCC2(CC(Nc3cccc(F)c3)CO2)C1 (centres undefined) | 32
CCN1CCC2(CC1)OC(=O)C(C)=C2C(=O)NCc1ccccc1F | 7
COCC(=O)N1CCC2(CCCN(C(=O)Cc3cccnc3)C2)C1 (centres undefined) | -5
CN(Cc1cnc(-c2ccccn2)nc1)Cc1cnn(-c2ccccc2)c1 | 4
CC1=CC[C@@H]2CN(C(=O)c3ccc(-c4nnn(C)n4)cc3)C[C@@H]2C1 | 4
CSc1nc(-c2ccc(Cl)cc2)nc(N)c1-c1ccccc1 | 207
SMILES | Tgondii IFNg
CN(C)C(=O)N1Cc2nnn(C)c2C(COCCN2CCCC2)C1 (centres undefined) | 13
Clc1ccc(-c2csc(-c3ccc(-n4cncn4)nc3)n2)cc1 | 4
CN1CCN(C(=O)c2ccc(C3CCCN3C(=O)CNS(C)(=O)=O)nc2)CC1 (centres undefined) | -39
O=C(NC(=O)c1cnccc1C(F)(F)F)Nc1ccc(Cl)cc1Cl | -54
Cc1cc(C)n(Cc2nc(-c3ccc(NC(=O)C(C)C)cc3)oc2C)n1 | 118
CC(Cc1cnccn1)n1cc(-c2ccnc3ccccc23)nn1 (centres undefined) | -11
Cc1ccc(C2c3[nH]c4ccccc4c3CCN2C(=O)c2ccccc2Cl)cc1 (centres undefined) | -118*
CCN1CC[C@@]2(CN(Cc3nccs3)C[C@H]2c2ccccc2)C1=O | -5
CCc1cc2ccccc2nc1SCC(=O)c1cccs1 | -36
CCc1nc(OCC(=O)Nc2cccc(Cl)c2)c2ccccc2n1 | 4
O=C(Nc1ccc2ccccc2n1)c1ccc(Cl)cc1 | 305
CC(C)(O)C#Cc1ccc(CN2CCCN(C(=O)C3CCC3)CC2)s1 | 8
COc1ccc(-c2cc3c(=O)n(Cc4nc(-c5ccccc5OC)oc4C)ccn3n2)cc1 | 4
CN(C)C(=O)N1CCO[C@@H]2[C@H]1CC[C@H]2OCC1CCOCC1 | -72*
C#CC1(OCC(O)CN2CCN(c3cccc(C(F)(F)F)c3)CC2)CCCCC1 (centres undefined) | -80*
CCOc1ccc(C2c3[nH]c4ccccc4c3CCN2C(=O)c2ccncc2)cc1 (centres undefined) | -4
CC(C)c1nn(-c2ncccc2C(F)(F)F)c(=O)o1 | 4
O=C(c1cc2cccnc2n(Cc2ccc(F)cc2)c1=O)N1CCN(c2ccc(F)cc2)CC1 | -95*
O=C(Nc1ccccc1)Nc1ccccc1SCCS(=O)(=O)c1ccc(Cl)cc1 | -54
S=c1oc2ccc(Cl)cc2n1CNc1ccccc1Br | 4
COc1cccc(NC(=O)C(=O)NCCc2csc(-c3ccc(F)cc3)n2)c1 | 26
CCCCC(=O)Nc1ccc(-c2nc(-c3cc(C)ccc3C)co2)cc1 | -19
CCOc1ccc(NC(=O)C(=O)NCCc2csc(-c3cccc(F)c3)n2)cc1 | 31
CC(C)c1nccc(CN2CCN(C)C(C(=O)O)C2)n1 (centres undefined) | 9
c1ccc(Nc2ccc3nc(C4CCN(Cc5ccco5)CC4)nn3c2)cc1 | 0
SMILES | Tgondii IFNg
CC1(C)CCC(CN2CCN(c3ccc(C(=O)NS(=O)(=O)c4ccc(NCC5CCOCC5)c([N+](=O)[O-])c4)c(Oc4cnc5[nH]ccc5c4)c3)CC2)=C(c2ccc(Cl)cc2)C1 | -80*
Cc1cc(=O)c(C(=O)N2CCCC(N(C)Cc3ccccc3)C2)c[nH]1 (centres undefined) | 4
COc1cc(-c2cccc(-n3cccn3)c2)ccc1NC(C)=O | 77
CNCC(=O)N1CC(c2cc(Nc3nc(C)cs3)nc(C)n2)C1 | 8
O=C(c1cc2cccnc2n(Cc2ccc(F)cc2)c1=O)N1CCCCCC1 | -12
O=C(Cn1nnc(-c2cccs2)n1)NCCC1=CCCCC1 | -7
Cn1cnc2cc3c(Nc4cccc(Br)c4)ncnc3cc21 | 1
Cc1ccccc1-c1ccc2c(c1)O[C@H](CN(C)C(=O)Nc1ccc(C(F)(F)F)cc1)[C@H](C)CN([C@H](C)CO)S2(=O)=O | -23
CC(C)N1CC2(CCN(Cc3cccnc3)CC2)CC1COCC1CC1 (centres undefined) | -4
Cc1ccc(CN2C[C@H]3COC[C@@]3(CNC(=O)c3cccnc3)C2)s1 | -10
CCN1CCC(C(=O)NCc2cccnc2N(C)C2CCCCC2)C1 (centres undefined) | -4
Cc1oc(-c2cccc(Cl)c2)nc1Cn1nnc(C(=O)Nc2cccc(Cl)c2)c1C | -86*
CC(C)COc1ccccc1CN(C)C(=O)CN1CCCC1 | 4
COc1ccc(CC2(CO)CCN(c3ncnc4c3CCC4)CC2)cc1 | -50
Cc1ccc2cccc(SCC(=O)Nc3ccc4c(c3)oc3ccccc34)c2n1 | -9
COc1ccc(-n2cccn2)c(CN2CCCCC2c2ccccn2)c1 (centres undefined) | -85*
